# Measured values from PubChem BioAssay (NCI).
# Compounds without any hit were thinned out: in the full panel of roughly 83,000, 20% have a hit.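 Results are percent growth after 48 hours of single-concentration exposure. 100 means growth as in untreated cells, lower positive values show inhibition; negative values down to -100 show cell death.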 Values without a mark were called inactive. Activity calls are given as the source filed them. The calls were made as follows: active = growth percent below 10; inactive = the rest.
# Tests used:
# Test in all cases: NCI-60 one-dose screen, 48 h (100 = growth as untreated, 0 = no growth, -100 = all killed)
# Conditions in all cases: 10 µM
# DU-145 prostate = system: DU-145 prostate
# K-562 leukemia = system: K-562 leukemia
# MALME-3M melanoma = system: MALME-3M melanoma
# MDA-MB-231 breast = system: MDA-MB-231 breast
# RXF 393 renal = system: RXF 393 renal
# SF-268 CNS = system: SF-268 CNS
# SF-295 CNS = system: SF-295 CNS
# SF-539 CNS = system: SF-539 CNS
# UACC-257 melanoma = system: UACC-257 melanoma
# M14 melanoma = system: M14 melanoma
SMILES,growth (DU-145 prostate),growth (K-562 leukemia),growth (MALME-3M melanoma),growth (MDA-MB-231 breast),growth (RXF 393 renal),growth (SF-268 CNS),growth (SF-295 CNS),growth (SF-539 CNS),growth (UACC-257 melanoma),growth (M14 melanoma)
COc1ccc(C(=O)c2sc3nc(-c4cccs4)ccc3c2N)cc1OC,81%,13%,58.9%,43.8%,66.9%,62.8%,51.3%,54.6%,76.3%,42.1%
C[N+]1=C(/C=C/c2ccc(I)cc2)C(C)(C)c2ccccc21,104%,109%,86%,67.1%,70.7%,89.9%,100%,98.7%,104%,91%
C/C(=N\NC(=S)N1CCCC1)c1ccccn1,16.7%,7.97% (active),-8.16% (active),27.9%,21.5%,9.48% (active),-6.83% (active),4.96% (active),-32.4% (active),6.19% (active)
COc1ccc(Nc2ccnc(N3CCN(c4ccnc5cc(Cl)ccc45)CC3)n2)cc1,15.6%,2.55% (active),5.65% (active),24.8%,-26.6% (active),30.3%,-4.17% (active),-31.4% (active),-1.27% (active),-13.3% (active)
CS(=O)(=O)Nc1ccc([N+](=O)[O-])cc1Oc1ccccc1,100%,78%,92.4%,118%,,98.4%,84.2%,104%,94.7%,105%
CCCCCCN=C(N)CCCCCCCCCCC(N)=NCCCCCC,58.5%,13.5%,44.9%,32.1%,35.8%,28.8%,41%,29.3%,79.8%,23.2%
COc1ccc(-c2nc(NC(=O)CS(=O)(=O)c3ccc(F)cc3)sc2C)cc1,79%,26.4%,55.2%,-37.1% (active),14.4%,65.3%,25.1%,73.6%,65.1%,44%
O=C(COc1ccc(Cl)cc1Cl)Oc1coc(CSc2nc3ccccc3s2)cc1=O,106%,83%,93.4%,86.8%,,102%,105%,98.6%,27.3%,110%
C[C@]12CC[C@H]3[C@@H](CC=C4C[C@@H](O)CC[C@@]43C)[C@@H]1CC[C@@H]2C(=O)C/C=N/O,99.5%,78.1%,84%,103%,96.2%,92.2%,97.2%,91.6%,99.5%,95.7%
CCOc1ccc(-n2cc(-c3ccc(N(C)C)cc3)[n+]3c2CCCCC3)cc1,25.7%,9.14% (active),2.39% (active),19.4%,39.7%,29.1%,-14.7% (active),26.6%,-12.6% (active),10.4%
CC(=O)OC1Oc2ccccc2-c2oc(=O)c(-c3ccc(F)cc3)cc21 (stereo unspecified),92.4%,87.7%,99.5%,73.1%,,81.4%,89.1%,86.4%,58.6%,100%
C/C(=N\NC(=O)c1sc(=S)n(C)c1N)c1cc2ccccc2o1,77.4%,-10.9% (active),99.3%,36%,,55.9%,-20.6% (active),71.9%,56.5%,40.8%
O=C(C=P(c1ccccc1)(c1ccccc1)c1ccccc1)c1ccc(Br)cc1,90.5%,34.6%,85.5%,77.5%,110%,93.5%,91.7%,113%,102%,94.1%
NS(=O)(=O)c1ccc(N2N=C(c3ccc(-c4ccccc4)cc3)CC2c2ccc(Cl)cc2)cc1 (stereo unspecified),96.6%,71.2%,106%,86.9%,73.4%,83.5%,88.4%,93.9%,92.4%,98.2%
Cc1ccccc1[P+](Cc1ccccc1)(c1ccccc1)c1ccccc1,41%,7.69% (active),-1.44% (active),40.7%,64.6%,33.9%,11%,35.4%,-26.7% (active),15.1%
COc1ccc(-c2csc(-c3cc(Cl)cc(Cl)c3Cl)n2)cc1,99.8%,83.9%,77.7%,73.6%,,97.1%,103%,94.8%,46.2%,97.7%
O=C1/C(=C/c2ccc(O)cc2O)N=C2SCCCN12,104%,92.5%,101%,104%,102%,96.9%,96.3%,93.7%,102%,100%
COc1cc(C2CC(=O)Nc3c2c(C)nn3-c2nc3ccccc3[nH]2)cc(OC)c1O (stereo unspecified),96.4%,75.7%,47.3%,7.76% (active),10.4%,40.1%,-34.2% (active),72.8%,44.4%,9.64% (active)
N=C(N)c1ccc(-c2ccc(-c3cccs3)s2)nc1,64.4%,-14.9% (active),57.1%,8.8% (active),30.8%,70.1%,7.11% (active),84.5%,63.2%,75%
Cc1nn2c(/C=C3/C(=O)Nc4ccc(Cl)cc43)c(-c3ccccc3)nc2s1,31.9%,56.7%,-2.37% (active),8.13% (active),7.51% (active),30.4%,70.1%,38.1%,62.3%,55.4%
Cc1ccc(-c2cc(-c3cccc(Nc4ccnc5cc(Cl)ccc45)c3)nc3nc(N)[nH]c(=O)c23)cc1,105%,28.1%,108%,103%,90.9%,91.2%,102%,97.5%,102%,106%
COc1cc(CSc2nc3ccc(C)cc3c(=O)n2Cc2ccccc2)cc(OC)c1OC,9.78% (active),13.8%,30.1%,44.4%,-16.9% (active),51.5%,31%,-16.4% (active),47.4%,35.6%
CCC(OC(=O)CC(C)C)c1ccccc1 (stereo unspecified),103%,99.6%,110%,106%,98.2%,93.7%,94.7%,98.4%,80.6%,102%
CN(C)CCCN1c2ccccc2Sc2ccc(C(F)(F)F)cc21,50.3%,-46.2% (active),-80.6% (active),4.03% (active),,16.8%,-2.18% (active),3.74% (active),6.53% (active),-84.6% (active)
CCOC(=O)Nc1ccc2c(c1)C(=O)N(CCOC)c1ccccc1O2,43.8%,20.3%,61.2%,62.3%,56%,56.9%,28.8%,30.3%,61.7%,19.8%
C(=C\c1nc2ccccc2s1)/c1ccc(N2CCOCC2)s1,92.4%,31.8%,103%,75.5%,,98.2%,69%,81.1%,90.2%,36.6%
COc1cccc(-c2nnc(COc3ccc(-c4nc5ccccc5[nH]4)cc3OC)o2)c1,98.9%,55.5%,89.9%,91.7%,104%,103%,101%,104%,109%,103%
C/C(=N\NC(N)=S)C(C)(C)O,93.2%,37.1%,,77.8%,96.2%,95.9%,79.5%,102%,32.6%,92%
COc1ccc(-c2ccccc2)cc1C(=O)c1ccc(-c2ccccc2)cc1,94%,20.8%,,96.8%,85.7%,88.5%,53.4%,88.4%,106%,52%
